Sampled rows, rich in hits. Any-hit rate of the full collection: about 2.4%.
M18AAP inhibitor: PfM18AAP enzyme inhibition. recombinant PfM18AAP, H-Glu-NHMec fluorogenic cleavage. inhibition, % at 7.35 µM. 290,000 tested, 1.2% active. AID 1822;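 active = inhibition above the campaign mean inhibition over all tested compounds plus 3 SD, cut at about 28% in these data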;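 also: 0% = plate median of test compound wells and 100% = 2 mM ZnCl2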
APOBEC3G inh: blocks human APOBEC3G single-stranded DNA deamination; Q9HC16; inhibition, % at 20 µM; 330,000 tested, 0.28% active; recombinant A3G, ssDNA deamination FAM/TAMRA fluorescence;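 active = inhibition of at least 40% at 20 µM, with no more than 30% in the related APOBEC3A deaminase screen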;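 also: plate controls were DMSO wells with A3G for no effect and wells lacking A3G enzyme for full effect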
Target sequence (Q9HC16 whole entry, looked up): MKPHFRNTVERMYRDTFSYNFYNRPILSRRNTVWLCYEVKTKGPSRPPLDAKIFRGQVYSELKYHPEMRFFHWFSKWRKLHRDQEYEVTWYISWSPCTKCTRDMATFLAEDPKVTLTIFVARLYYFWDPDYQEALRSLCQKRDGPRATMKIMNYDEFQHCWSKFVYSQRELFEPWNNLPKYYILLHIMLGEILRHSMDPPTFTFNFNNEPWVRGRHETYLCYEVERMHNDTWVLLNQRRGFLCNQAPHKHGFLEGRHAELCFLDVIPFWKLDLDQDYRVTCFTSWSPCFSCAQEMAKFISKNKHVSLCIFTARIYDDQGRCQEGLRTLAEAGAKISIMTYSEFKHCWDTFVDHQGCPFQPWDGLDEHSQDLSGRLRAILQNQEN
CR mimetic SO: caloric restriction mimetics inhibiting age-related superoxide in yeast | 330,000 tested, 0.18% active | superoxide response (% of plate mean), % at 10 µM | S. cerevisiae aged cells, superoxide DHE fluorescence; stronger effect = lower value;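 active = superoxide response under a set limit, about three screen SD below normal, cut at about 65% in these data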;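 also: yeast aged for seven days with compound at 30 °C before DHE staining; 100% = average MFI of all compound-treated wells on the plate with controls excluded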
A3A deaminase: human APOBEC3A DNA deaminase inhibition. AID 493011. inhibition, % at 20 µM. 330,000 tested, 0.41% active. recombinant A3A, FAM/TAMRA ssDNA deamination fluorescence;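 active = at least 40% inhibition at 20 µM here, with at most 30% in a related deaminase screen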;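 also: plate controls were A3A with DMSO for no effect and wells lacking A3A enzyme for full effect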
Target sequence (P31941 whole entry, looked up): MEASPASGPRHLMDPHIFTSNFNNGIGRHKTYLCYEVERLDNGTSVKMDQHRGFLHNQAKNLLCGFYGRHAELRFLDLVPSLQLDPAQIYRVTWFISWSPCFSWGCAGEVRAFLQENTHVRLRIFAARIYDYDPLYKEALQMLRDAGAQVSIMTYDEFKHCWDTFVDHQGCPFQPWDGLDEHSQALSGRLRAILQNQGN
PfGluPho inh: PfG6PD (Plasmodium falciparum) enzyme inhibition | 350,000 tested, 0.78% active | inhibition, % at 20 µM | AID 504690 | PfGluPho enzyme, NADPH resazurin-diaphorase fluorescence;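 active = inhibition reaching at least a set limit at 20 µM in the primary screen, cut at about 59% in these data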;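 also: 0% = DMSO wells with substrate and 100% = DMSO wells lacking glucose-6-phosphate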
PfG6PD confirm: confirmation of Plasmodium falciparum G6PD inhibitors | shares compounds with PfGluPho inh | recombinant PfGluPho, NADPH-diaphorase-resazurin fluorescence | inhibition, % at 20 µM | 2,400 tested, 34% active;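 active = inhibition of at least 50% at 20 µM in any single replicate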;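 also: 0% = DMSO with substrate and 100% = DMSO lacking glucose-6-phosphate substrate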
Diaph ctr 10uM: counter-screen for P. falciparum G6PD inhibitors: diaphorase inhibitors, oxidizers. inhibition, % at 20 µM. diaphorase-coupled resazurin reduction, fluorescence, NADPH 10 uM. 820 tested, 39% active. AID 504862. shares compounds with PfGluPho inh;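 active = average inhibition reaching 50% or more with the compound at 20 µM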;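 also: resorufin red fluorescence formed as diaphorase reduces resazurin using NADPH; 0% = DMSO with enzyme and 100% = DMSO without enzyme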
Diaphorase 30uM: inhibits diaphorase or oxidizes, flagging false PfG6PD hits. AID 504863. inhibition, % at 20 µM. Diaphorase/resazurin coupled assay, resorufin fluorescence, 30 uM NADPH. 820 tested, 29% active. shares compounds with PfGluPho inh;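 active = inhibition averaging 50% or more, tested at 20 µM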;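 also: 0% = DMSO with enzyme and 100% = DMSO wells lacking diaphorase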
* marks the source's active call; other numbers are inactive results.

Screening O=C(NC(=S)NNS(=O)(=O)c1ccccc1)c1ccccc1[N+](=O)[O-] returned M18AAP inhibitor 12.6, APOBEC3G inh -1.6, CR mimetic SO 89.7, A3A deaminase -3.8 and PfGluPho inh 14.2.
Screening O=C(Cn1sc2ccccc2c1=O)Nc1ccccc1 returned PfGluPho inh 122.0*, PfG6PD confirm 107.5*, Diaph ctr 10uM -10.3 and Diaphorase 30uM 10.4.
CC1CCCC2(C1)NC(=S)c1c(sc3c1CCCC3)N2 (stereo unspecified) was read as M18AAP inhibitor 13.4, APOBEC3G inh 3.9, CR mimetic SO 100.8, A3A deaminase -0.1, PfGluPho inh 64.3* and PfG6PD confirm 11.4.
Cc1ccc(OC(=O)COc2ccccc2C)c(-n2nc3ccccc3n2)c1 was read as M18AAP inhibitor 4.0, APOBEC3G inh -9.9, CR mimetic SO 89.6, A3A deaminase -5.0 and PfGluPho inh 7.6.
Screening O=S(=O)(c1cccc(Br)c1)N1CCN(C(=S)NCC2CCCO2)CC1 (stereo unspecified) returned APOBEC3G inh -8.9, CR mimetic SO 151.0, A3A deaminase -4.8 and PfGluPho inh -15.8.
For Cc1ccc(NS(=O)(=O)c2ccc(C(=O)NNC(=O)c3ccccc3O)cc2)cc1 the results were APOBEC3G inh -6.9, CR mimetic SO 85.3, A3A deaminase -3.0 and PfGluPho inh -26.9.
Screening Nc1cc(N)nc(SCC(=O)NC2CCCCCCC2)n1 returned APOBEC3G inh -8.1, A3A deaminase -1.9 and PfGluPho inh -2.4.
For CCc1nnc(NC(=O)c2cc(Cl)ccn2)s1 the results were M18AAP inhibitor 2.7, APOBEC3G inh 2.4, CR mimetic SO 104.0, A3A deaminase 38.0 and PfGluPho inh 17.4.
`C[N+]1(CC(=O)OC2CCCCCCCCCCC2)CCCC1` gave M18AAP inhibitor -9.0, APOBEC3G inh 37.0, CR mimetic SO 114.3, A3A deaminase 80.1 and PfGluPho inh 7.3.
N#Cc1ccccc1NCc1ccccc1 was read as M18AAP inhibitor -0.1, APOBEC3G inh -1.2, CR mimetic SO 102.8, A3A deaminase -2.5 and PfGluPho inh 6.2.
For O=C(Nc1nnc(C2CC2)s1)c1ccc(Cl)nc1 the results were APOBEC3G inh -6.1, CR mimetic SO 103.9, A3A deaminase -1.7, PfGluPho inh 80.3*, PfG6PD confirm 57.6*, Diaph ctr 10uM 63.6* and Diaphorase 30uM 49.6.
O=C1c2cc(S(=O)(=O)N(CCO)CCO)ccc2-c2ccc(S(=O)(=O)N(CCO)CCO)cc21 was read as APOBEC3G inh -4.8, CR mimetic SO 102.7, A3A deaminase 3.3 and PfGluPho inh 0.7.
`Cc1ccc2nc(SCC(=O)NC3CCCc4ccccc43)[nH]c2c1` (stereo unspecified) gave M18AAP inhibitor 0.3, APOBEC3G inh -9.7, CR mimetic SO 100.5, A3A deaminase -0.7, PfGluPho inh 75.3*, PfG6PD confirm 58.7*, Diaph ctr 10uM 64.3* and Diaphorase 30uM 42.1.
Screening COc1ccc(NC(=O)CSc2nc3[nH]ncc3c(=O)n2-c2ccccc2OC)cc1OC returned M18AAP inhibitor 19.2, APOBEC3G inh -3.5, CR mimetic SO 87.8, A3A deaminase -1.3 and PfGluPho inh 5.2.
`Cc1[nH]n(-c2ccccc2)c(=O)c1C=Nc1cccc2cccnc12` gave M18AAP inhibitor 6.8, APOBEC3G inh -0.5, CR mimetic SO 104.0, A3A deaminase 1.6 and PfGluPho inh -5.1.
`CC(C)(C)c1ccc(C(=O)Nc2cccc([N+](=O)[O-])c2)cc1` gave M18AAP inhibitor 4.1, CR mimetic SO 80.1, PfGluPho inh 74.0* and PfG6PD confirm -0.7.
For O=[N+]([O-])c1ccc(COc2ccc(Br)cc2CN2CCOCC2)cc1 the results were M18AAP inhibitor 16.1, APOBEC3G inh -4.3, CR mimetic SO 134.5, A3A deaminase 29.7, PfGluPho inh 65.3* and PfG6PD confirm 23.9.
Screening O=C(COc1cccc2ccccc12)N/N=C/c1ccccc1OCc1ccc(C(=O)O)cc1 returned M18AAP inhibitor 0.2, APOBEC3G inh -6.1, CR mimetic SO 103.0, A3A deaminase -4.2, PfGluPho inh 76.8* and PfG6PD confirm 44.9.
Cc1ccc2nc(-c3ccc(NC(=S)NC4CC(C)(C)NC(C)(C)C4)cc3)sc2c1 was read as M18AAP inhibitor 2.1, APOBEC3G inh -9.9, CR mimetic SO 86.9, A3A deaminase -1.9, PfGluPho inh 93.2*, PfG6PD confirm 111.2*, Diaph ctr 10uM -16.2 and Diaphorase 30uM -1.4.
NC(=O)c1ccc(NC(=O)CNC(c2ccccc2)c2ccccc2)cc1 was read as M18AAP inhibitor 0.5, APOBEC3G inh -3.1, CR mimetic SO 103.2, A3A deaminase 0.1 and PfGluPho inh -4.1.
For CCCCn1nc(C(=O)NCC2COc3ccccc3O2)c2ccccc2c1=O (stereo unspecified) the results were APOBEC3G inh -7.3, CR mimetic SO 115.5, A3A deaminase 0.9 and PfGluPho inh 14.1.
`C[n+]1c(-c2ccccc2)cc2c(=Cc3ccc([N+](=O)[O-])cc3)c3ccccc3n21` gave PfGluPho inh 76.3*, PfG6PD confirm 49.9*, Diaph ctr 10uM -15.7 and Diaphorase 30uM -4.9.
Screening Cc1cc(=O)c(C(=O)O)nn1-c1cccc(C(F)(F)F)c1 returned M18AAP inhibitor -2.3, APOBEC3G inh -3.8, CR mimetic SO 99.1, A3A deaminase 0.7 and PfGluPho inh -2.0.
For CC(C)=CCOc1c2ccoc2cc2oc(=O)ccc12 the results were M18AAP inhibitor 3.1, APOBEC3G inh -9.5, CR mimetic SO 95.8, A3A deaminase -5.2, PfGluPho inh 72.4* and PfG6PD confirm 30.6.
Screening O=C(Nc1ccc([N+](=O)[O-])cc1Cl)c1cc(Cl)ccc1O returned APOBEC3G inh -2.6, CR mimetic SO 108.8, A3A deaminase 1.7, PfGluPho inh 93.6*, PfG6PD confirm 51.3*, Diaph ctr 10uM 40.8 and Diaphorase 30uM 30.9.
`Brc1cc2[nH]cnc2c2ccccc12` gave M18AAP inhibitor -0.6, APOBEC3G inh -3.3, CR mimetic SO 103.2, A3A deaminase 0.8, PfGluPho inh 59.3*, PfG6PD confirm 50.4*, Diaph ctr 10uM 28.9 and Diaphorase 30uM 28.1.
COc1ccc(NCc2cc3cc(OC)ccc3[nH]c2=O)cc1 was read as M18AAP inhibitor 16.6, APOBEC3G inh 3.4, CR mimetic SO 87.9, A3A deaminase 2.8, PfGluPho inh 72.5* and PfG6PD confirm 26.1.
Screening C(=C\c1ccccc1)/C=N/Nc1nncc(-c2ccccc2)n1 returned M18AAP inhibitor -8.8, APOBEC3G inh -5.3, CR mimetic SO 90.2 and A3A deaminase 2.6.
